# Sampled rows, rich in hits. Any-hit rate of the full collection: about 2.4%.
# Pol kappa inh-1: blocks human DNA polymerase kappa activity | AID 588579 | actives 0.53% (n = 400,000) | Potency, µM (doses to about 107 µM), for the others: at the highest dose activity, negative = inhibition, hits mostly inhibitors | Q9UBT6 | purified Pol kappa, fluorescent DNA synthesis assay, 10 min; note: % is set by controls: 0 for no effect and ±100 for the full control effect
# Target sequence (Q9UBT6 whole entry, looked up): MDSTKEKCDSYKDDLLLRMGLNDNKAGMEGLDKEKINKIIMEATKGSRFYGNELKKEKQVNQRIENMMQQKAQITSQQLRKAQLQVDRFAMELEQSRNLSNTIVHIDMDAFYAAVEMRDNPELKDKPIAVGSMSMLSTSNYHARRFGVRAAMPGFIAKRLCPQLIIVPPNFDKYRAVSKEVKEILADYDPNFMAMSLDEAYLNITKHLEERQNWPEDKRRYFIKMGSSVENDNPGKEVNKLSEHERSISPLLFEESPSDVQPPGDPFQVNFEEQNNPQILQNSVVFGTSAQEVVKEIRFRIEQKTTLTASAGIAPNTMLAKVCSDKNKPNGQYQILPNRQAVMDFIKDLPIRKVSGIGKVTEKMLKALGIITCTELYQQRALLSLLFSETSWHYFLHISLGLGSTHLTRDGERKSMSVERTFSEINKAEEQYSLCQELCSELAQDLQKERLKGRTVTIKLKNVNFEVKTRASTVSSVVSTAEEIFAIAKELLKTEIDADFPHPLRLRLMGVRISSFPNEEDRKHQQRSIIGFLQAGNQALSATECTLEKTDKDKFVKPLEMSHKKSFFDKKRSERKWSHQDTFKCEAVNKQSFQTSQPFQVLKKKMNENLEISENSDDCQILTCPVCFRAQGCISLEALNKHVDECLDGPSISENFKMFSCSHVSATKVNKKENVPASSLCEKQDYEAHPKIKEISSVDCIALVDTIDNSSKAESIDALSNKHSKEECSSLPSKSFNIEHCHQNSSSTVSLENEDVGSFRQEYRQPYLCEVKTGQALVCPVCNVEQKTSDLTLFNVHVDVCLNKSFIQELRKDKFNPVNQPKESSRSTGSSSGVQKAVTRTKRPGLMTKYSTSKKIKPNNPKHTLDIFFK
#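 Enzyme at 10 nM met test compounds for 15 min at room temperature. Substrate addition (50 nM final) began the reaction, which was monitored by fluorescence at 0 and 10 min.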
# Pol beta inh: inhibitors of human DNA polymerase beta | actives 1.3% (n = 340,000) | Potency, µM (top dose mostly 114 µM), without a hit: at the top dose activity change, negative = inhibition, usual class: inhibitors | AID 485314 | P06746 | Pol beta primer extension/strand displacement, fluorescence kinetic; note: % is set by controls: 0 for no effect and ±100 for the full control effect
#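 Values derive from four-parameter Hill fits of normalized kinetic data: reads at 0 and 10 min following addition of 50 nM substrate to 10 nM Pol beta preincubated 15 min with compound.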
# FEN1 inhibitor: blocks human flap endonuclease 1; actives 0.35% (n = 390,000); Potency, µM (doses to about 114 µM), without a hit: at the top dose activity change, negative = inhibition, usual class: inhibitors; Recombinant FEN1 flap cleavage, fluorescence, 15 min; note: % is set by controls: 0 for no effect and ±100 for the full control effect; nearly all actives have a fitted effect of over 65% in size
#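 Compounds are tested as a concentration series against 10 nM FEN1; after a 15 min room-temperature preincubation, 50 nM substrate starts cleavage, with plate reads at 0 and 15 min. Normalized responses are fitted by a Hill equation.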
# Pol iota inh: DNA polymerase iota (human) inhibition; Q9UNA4; Pol iota fluorescent replication assay, 10 min; Potency, µM (top dose mostly 115 µM), without a hit: top-dose activity, negative = inhibition, usual class: inhibitors; actives 1% (n = 390,000)
#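 Fluorescent replication assay read twice, at 0 min and 10 min after adding 50 nM (final) substrate. Enzyme (10 nM) and compounds were first incubated 15 min at room temperature; enzyme-free buffer wells were negative controls.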
# Pol eta inh-1: inhibitors of human DNA polymerase eta | recombinant Pol eta, fluorescent DNA replication assay | Potency, µM (series often up to 114 µM), without a hit: at the top dose activity change, negative = inhibition, hits mostly inhibitors | AID 588591 | Q9Y253 | actives 1.2% (n = 390,000); note: % is set by controls: 0 for no effect and ±100 for the full control effect
#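 Fluorescent replication assay: 50 nM final substrate added after a 15 min room-temperature compound preincubation with 10 nM enzyme. Signal taken at 0 min and again at 10 min.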
# WRN helicase inh: WRN helicase (human) inhibition; WRN helicase unwinding, fluorescent forked duplex, kinetic; Potency, µM (titrated, usually from 114 µM), for the others: at the highest dose activity change, negative = inhibition, most hits filed as inhibitors; actives 0.46% (n = 360,000); note: % is set by controls: 0 for no effect and ±100 for the full control effect; nearly all actives have a fitted effect of over 55% in size
#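 Screening of the MLSMR collection measured strand separation of a quenched forked DNA duplex (100 nM) by 20 nM WRN with 2 mM ATP, all final. Compounds were preincubated with enzyme 15 min at room temperature.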
# Pol kappa inh-2: confirmation of human DNA polymerase kappa inhibitors; shares compounds with Pol eta inh-1; Potency, µM, hits mostly inhibitors; purified Pol-kappa, fluorescent strand-displacement substrate; actives 76% (n = 920)
# Pol eta inh-2: Pol eta (human) inhibition, cherry-pick confirmation; shares compounds with Pol eta inh-1; Pol eta primer extension, TAMRA/BHQ fluorescence, 10 min; Potency, µM, usual class: inhibitors; actives 64% (n = 2,600); AID 720502
# Active calls of the source: *; ? = inconclusive; nt = no result shown; [ ] = remark or other dose. Calls come from the whole dose curve; as a rule, active = well fitted curve in the direction sought with a large enough effect; inconclusive = small, poorly fitted or top-dose-only effect, or another doubt; inactive = no such curve, though single readings can be large; an effect the other way counts as inactive or inconclusive. Potency is the fitted concentration of half-maximal effect.
SMILES,Pol kappa inh-1,Pol beta inh,FEN1 inhibitor,Pol iota inh,Pol eta inh-1,WRN helicase inh,Pol kappa inh-2,Pol eta inh-2
O=C(O)CN1C(=O)/C(=C/c2ccc(SCc3ccccc3)o2)SC1=S,79µM*,3.5µM*,-19%,?,18µM*,?,nt,76*
CN(Cc1ccccc1)S(=O)(=O)c1nnc(NC(=O)c2ccccc2Cl)s1,8%,7%,2%,21%,-11%,nt,nt,nt
COc1cc(NC(=O)CN2c3ccccc3S(=O)(=O)c3ccccc32)cc(OC)c1,-2%,-1%,-10%,-8%,-2%,nt,nt,nt
O=S(=O)(Nc1nc(-c2ccco2)c(-c2ccco2)s1)c1ccc(F)cc1F,nt,nt,nt,nt,28µM*,?,?,?
CNC(=O)c1c[nH]c2ccc(S(=O)(=O)Nc3cccc(Cl)c3C)cc2c1=O,?,32µM*,-9%,?,?,nt,21*,?
O=C(CSc1nnc(-c2ccncc2)n1-c1ccccc1)Nc1ccc(C(=O)O)cc1,-10%,9%,-3%,7%,-3%,0%,nt,nt
O=C(Cc1ccc(S(=O)(=O)N2CCOCC2)s1)NC1CCCCC1,?,nt,-6%,45µM*,20µM*,-29%,nt,?
O=C(CN1C(=O)c2ccccc2S1(=O)=O)Nc1ncccn1,-10%,nt,13%,70%,-10%,-8%,nt,nt
O=C(O)c1[nH]c2ccc(Cl)cc2c1CC(=O)N1CCN(C(=O)c2ccco2)CC1,50µM*,13µM*,-16%,?,7.1µM*,?,nt,30*
N#Cc1c(-c2ccccc2)nc(SCC(=O)NC2CCCCC2)[nH]c1=O,1%,38%,-14%,-15%,9%,4%,nt,nt
CCN(CC)Cc1c(O)c(Cl)cc2c(C)cc(=O)oc12,89µM*,10µM*,-7%,?,20µM*,-9%[11.6 µM],nt,?
CC(=O)c1cccc(Nc2nn(-c3ccc(OC(F)(F)F)cc3)nc2C(C)=O)c1,-4%,-10%,20%,18%,-11%,nt,nt,nt
O=C(O)C/C(=C\c1ccc(N2CCOCC2)c([N+](=O)[O-])c1)c1nc2ccccc2s1,?,?,-6%,-23%,32µM*,?,?,nt
Cc1ccc(-c2nc3c(c(SCC(=O)N4CCOCC4)n2)Cc2c(CO)cnc(C)c2O3)cc1,-20%,-30%,-4%,79µM*,?,-1%[11.6 µM],nt,?
COc1ccc(C(=O)NNC(=O)Cc2coc3cc(OC)ccc23)cc1,?,nt,0%,?,20µM*,-35%,nt,?
Cc1cnc2ccccc2c1/C=C/c1ccc(N)cc1,-17%,nt,-24%,-4%,nt,nt,nt,nt
CCOC(=O)Cc1csc(NC(=O)NC2(C(F)(F)F)Oc3cc(Cl)c(Cl)cc3O2)n1,20µM*,-7%,7%,-10%,-20%,-17%,11*,nt
Cc1ccccc1OCC(=O)OCC(=O)Nc1ncc(Cl)c(C)c1Cl,?,nt,-8%,?,28µM*,-11%[11.6 µM],?,?
COc1cc2c(cc1OC)[C@@H]1O[C@](c3ccsc3)(C2)Oc2cc(C)n(-c3ccccc3)c(=O)c21,nt,11%[22.9 µM],nt,nt,nt,nt,nt,nt
CC(C)C1Nc2ccc(C(=O)O)cc2C2C=CCC21 (centres undefined),?,13µM*,?,?,20µM*,50µM*,nt,27*
